Records with an inconclusive call do not appear. The source made the active and inactive calls. The calls were made as follows, unless noted: active = hit-call score of the fitted dose curve at least 0.9, where 1 is the maximum; inconclusive = response in the unintended direction; inactive = score below 0.9.
Key:
[1] = system: Sodium/Iodide Symporter (NIS), SLC5A5 (gene 6528); test: CPHEA_Stoker_NIS_Inhibition_RAIU: CPHEA's Radioactive Iodide Uptake (RAIU) Assay for Sodium/Iodide Symporter (NIS) Inhibition, Stoker and Laws Labs (AID 2283841)
Outline: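 HEK293T cells stably expressing human NIS (hNIS-HEK293T-EPA) were exposed to test chemicals at 0.001–100uM (0.5% final DMSO) with 125I at a final 329pM in HBSS/10mM HEPES pH 7.4. After 2 hours at room temperature and ice-cold washes, intracellular 125I was counted as CPM and normalized to DMSO wells.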

[2] = CPHEA_Stoker_NIS_Cytotoxicity: Cytotoxicity Assessment for CPHEA's Radioactive Iodide Uptake (RAIU) Assay for Sodium/Iodide Symporter (NIS) Inhibition, Stoker and Laws Labs (AID 2283897);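 as to AC50: active means loss of ATP signal versus DMSO meaning cytotoxicity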
Outline: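 hNIS-HEK293T-EPA human kidney cells were exposed for 2 hours at room temperature to test chemicals (0.001–100uM, 0.5% final DMSO) in HEPES-buffered HBSS, pH 7.4. Viability was read as ATP content by luciferase bioluminescence, loss of signal versus DMSO.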

[3] = biological target: zebrafish Thyroid Hormone Receptor alpha (TRa), thraa (gene 30670) (UniProt Q98867); test: ATG_zfTRa_XSP2: Attagene TRANS-FACTORIAL Multi-Species (XSP1) HepG2 Assay for zebrafish Thyroid Hormone Receptor alpha (TRa) (AID 2283832);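 also: actives raise zebrafish TRa-Gal4 reporter transcript above DMSO baseline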
Outline: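 HepG2 cells transiently transfected with multiplexed GAL4-UAS reporter units expressing chimeric NR-Gal4 proteins; 24 h after dosing, reporter mRNA measured by RT-PCR, FAM labelling, HpaI digestion and capillary electrophoresis; gain of signal versus DMSO baseline.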

[4] = system: turtle Thyroid Hormone Receptor, alpha (TRa), gene 101949057; test: ATG_trTRa_XSP2: Attagene TRANS-FACTORIAL Multi-Species (XSP1) HepG2 Assay for turtle Thyroid Hormone Receptor, alpha (TRa) (AID 2283834);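 also: hits raise reporter mRNA over the DMSO baseline so AC50 marks activators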
Outline: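 Multiplexed TRANS reporter assay; HepG2 carrying NR-Gal4 constructs treated 24 h. mRNA of the GAL4-UAS reporter quantified via labelled RT-PCR fragments on a genetic analyzer, vs DMSO negative control.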

[5] = ATG_M_61_XSP2: Attagene TRANS-FACTORIAL Multi-Species (XSP2) HepG2 Assay for M61 Transcription Factor (Internal Marker) (AID 2283835; active = hit-call score of the fitted dose curve at least 0.9, where 1 is the maximum; inactive = score below 0.9;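 also: reporter mRNA of an internal background marker read by RT-PCR and capillary electrophoresis; active means a rise in signal above the DMSO baseline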)
Outline: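 First, HepG2 cells are transfected with reporter units under GAL4-UAS control. Next, chemicals are applied for 24 h. Then total RNA is reverse-transcribed, amplified, fluorescently labelled and sized by capillary electrophoresis, with gain of signal scored against DMSO.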

[6] = biological target: zebrafish Thyroid Hormone Receptor beta (TRb), thrb (gene 30607) (UniProt Q9PVE4); test: ATG_zfTRb_XSP2: Attagene TRANS-FACTORIAL Multi-Species (XSP1) HepG2 Assay for zebrafish Thyroid Hormone Receptor beta (TRb) (AID 2283836)
Outline: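 HepG2 cells transiently transfected with multiplexed GAL4-UAS reporter units expressing chimeric NR-Gal4 proteins; read 24 h after dosing. Reporter mRNA quantified by RT-PCR, 6-FAM labelling, HpaI digest and capillary electrophoresis; gain of signal fitted relative to DMSO.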

[7] = biological target: human Thyroid hormone Receptor alpha (TRa), THRA (gene 7067) (UniProt P10827); test: ATG_hTRa_XSP2: Attagene TRANS-FACTORIAL Multi-Species (XSP2) HepG2 Assay for human Thyroid hormone Receptor alpha (TRa) (AID 2283838)
Outline: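 HepG2 cells transiently transfected with multiplexed GAL4-UAS reporter units and exogenous NR-GAL4 chimeras; 24 h chemical exposure with 3 nM 6-alpha-fluorotestosterone and 1.5 nM norgestrel present. Reporter mRNA measured by RT-PCR, FAM labelling, HpaI digestion, capillary electrophoresis; gain-of-signal versus DMSO.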

[8] = biological target: frog Thyroid hormone Receptor alpha (TRa), thra-a (gene 397942) (UniProt P15204); test: ATG_frTRa_XSP2: Attagene TRANS-FACTORIAL Multi-Species (XSP2) HepG2 Assay for frog Thyroid hormone Receptor alpha (TRa) (AID 2283839)
Outline: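 Chimeric frog TRα-GAL4 activity in human liver cells measures reporter transcript induction 24 h post-dose. Detection uses RT-PCR, HpaI-digested labelled products and fluorescence capillary electrophoresis; DMSO serves as negative control.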

[9] = biological target: human Thyroid hormone Receptor beta (TRb), THRB (gene 7068) (UniProt P10828); test: ATG_hTRb_XSP2: Attagene TRANS-FACTORIAL Multi-Species (XSP2) HepG2 Assay for human Thyroid hormone Receptor beta (TRb) (AID 2283840);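 also: actives raise reporter mRNA so potency reflects agonist-like gain of signal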
Outline: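 Gain-of-signal reporter transcription, referenced to DMSO, was measured in transiently transfected HepG2 after 24 h exposure; labeled RT-PCR products were resolved by capillary electrophoresis. Assay medium included 3 nM 6-alpha-fluorotestosterone and 1.5 nM norgestrel.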

[10] = system: zebrafish Peroxisome Proliferator-activated Receptor gamma (PPARg), gene 557037; test: ATG_zfPPARg_XSP2: Attagene TRANS-FACTORIAL Multi-Species (XSP2) HepG2 Assay for zebrafish Peroxisome Proliferator-activated Receptor gamma (PPARg) (AID 2283833);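 also: actives increase reporter signal over DMSO so AC50 reflects activation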
Outline: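 HepG2, transient MRTU transfection, 24 h compound; zfPPARg-GAL4 reporter mRNA by RT-PCR + capillary electrophoresis; gain-of-signal vs DMSO.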

[11] = biological target: PGR (gene 5241) (UniProt P06401); test: TOX21_PR_BLA_Followup_Agonist_ratio: Tox21 HEK293 Progesterone Receptor (PR) Agonism Beta-lactamase Follow-Up Assay, Ratio (AID 2283933)
Outline: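 PR-UAS-bla HEK293T cells (GAL4-UAS beta-lactamase reporter) in medium with 2% charcoal-stripped FBS received compounds after 6 hr at 37C, then incubated 16 hr. LiveBLAzer FRET substrate added, 2 hr room temperature; cleaved/uncleaved (ch2/ch1) ratio fitted upward versus DMSO.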

[12] = CEETOX_H295R_11DCORT_noMTC: CeeTox H295R High-throughput Steroidogenesis Assay for 11-Deoxycortisol (11DCORT), maximum tolerated concentration (MTC) filtered results only (AID 2283911; active = hit-call score of the fitted dose curve at least 0.9, where 1 is the maximum; inactive = score below 0.9); details: actives raise or lower the signal
Outline: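 Forskolin-primed (10 uM, 48 h) H295R adrenal cells are dosed for 48 h at 0.1% DMSO; medium 11-deoxycortisol is quantified by LC-MS/MS against a 7-point standard curve, with activity fitted in both directions versus DMSO.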

[13] = CEETOX_H295R_OHPREG_noMTC: CeeTox H295R High-throughput Steroidogenesis Assay for OH-Pregnenolone (OHPREG), maximum tolerated concentration (MTC) filtered results only (AID 2283912; active = hit-call score of the fitted dose curve at least 0.9, where 1 is the maximum; inactive = score below 0.9); details: actives raise or lower the signal
Outline: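 Steroidogenesis in H295R cells (OECD 456, modified): after 48 h forskolin priming and 48 h chemical treatment, secreted 17alpha-hydroxypregnenolone is measured by HPLC-MS/MS. Activity is fitted in both directions against DMSO; concentrations are not filtered by MTT-based MTC.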

[14] = CEETOX_H295R_OHPROG_noMTC: CeeTox H295R High-throughput Steroidogenesis Assay for OH-Progesterone (OHPROG), maximum tolerated concentration (MTC) filtered results only (AID 2283914; active = hit-call score of the fitted dose curve at least 0.9, where 1 is the maximum; inactive = score below 0.9); details: actives raise or lower the signal
Outline: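 Forskolin 10 uM, 48 h prestim → test cmpd in DMSO (0.1% final), 48 h → medium MTBE extraction → LC-MS/MS quant of 17alpha-OH-progesterone. Bidirectional fit vs DMSO; no MTT-based MTC filtering.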

[15] = CEETOX_H295R_CORTISOL_noMTC: CeeTox H295R High-throughput Steroidogenesis Assay for Cortisol, maximum tolerated concentration (MTC) filtered results only (AID 2283916; active = hit-call score of the fitted dose curve at least 0.9, where 1 is the maximum; inactive = score below 0.9); details: actives raise or lower the signal
Outline: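 Cortisol secretion measured by LC-MS/MS after 48 h chemical treatment (final 0.1% DMSO) of forskolin-primed (10 uM, 48 h) H295R cells; gain or loss fitted relative to DMSO, without maximum-tolerated-concentration filtering.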

[16] = CEETOX_H295R_CORTIC_noMTC: CeeTox H295R High-throughput Steroidogenesis Assay for Corticosterone (CORTIC), maximum tolerated concentration (MTC) filtered results only (AID 2283917; active = hit-call score of the fitted dose curve at least 0.9, where 1 is the maximum; inactive = score below 0.9); details: actives raise or lower the signal
Outline: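 Following OECD 456 with minor changes, H295R cultures received 10 uM forskolin for 48 h, then test chemical at 0.1% DMSO for 48 h. Media steroids were extracted and measured by LC-MS/MS.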

[17] = CEETOX_H295R_DOC_noMTC: CeeTox H295R High-throughput Steroidogenesis Assay for DOC, maximum tolerated concentration (MTC) filtered results only (AID 2283918; active = hit-call score of the fitted dose curve at least 0.9, where 1 is the maximum; inactive = score below 0.9); details: actives raise or lower the signal
Outline: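 11-Deoxycorticosterone secreted by human adrenal H295R cells quantified by HPLC-MS/MS after 48 h chemical exposure (0.1% DMSO), following 48 h 10 uM forskolin prestimulation. Concentrations not filtered by MTT-derived MTC; bidirectional fitting.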

[18] = CEETOX_H295R_ESTRADIOL_noMTC: CeeTox H295R High-throughput Steroidogenesis Assay for Estradiol, maximum tolerated concentration (MTC) filtered results only (AID 2283919; active = hit-call score of the fitted dose curve at least 0.9, where 1 is the maximum; inactive = score below 0.9); details: actives raise or lower the signal
Outline: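 H295R human adrenal cells pre-stimulated 48 h with 10 uM forskolin, then exposed 48 h to chemical (0.1% DMSO final). Estradiol in medium measured by HPLC-MS/MS after MTBE extraction and dansyl derivatization; bidirectional fit versus DMSO, concentrations not MTT-filtered.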

[19] = CEETOX_H295R_PROG_noMTC: CeeTox H295R High-throughput Steroidogenesis Assay for Progesterone (PROG), maximum tolerated concentration (MTC) filtered results only (AID 2283920; active = hit-call score of the fitted dose curve at least 0.9, where 1 is the maximum; inactive = score below 0.9); details: actives raise or lower the signal
Outline: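 H295R cells; forskolin 10 uM x 48 h prestim; test cpd 48 h, 0.1% DMSO final; media progesterone via LC-MS/MS; bidirectional fit vs DMSO; no MTT-based MTC filter applied.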

[20] = CEETOX_H295R_ESTRONE_noMTC: CeeTox H295R High-throughput Steroidogenesis Assay for Estrone, maximum tolerated concentration (MTC) filtered results only (AID 2283921; active = hit-call score of the fitted dose curve at least 0.9, where 1 is the maximum; inactive = score below 0.9); details: actives raise or lower the signal
Outline: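 H295R cells prestimulated 48 h with 10 uM forskolin, then exposed 48 h to chemical in 0.1% DMSO; medium estrone measured by HPLC-MS/MS after MTBE extraction and dansyl derivatization, fitted bidirectionally versus DMSO without MTT-based MTC filtering.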

Measured: AC50

Sequence of zebrafish Thyroid Hormone Receptor alpha (TRa), thraa (gene 30670) (Q98867 whole entry, looked up, the tested form may be a part): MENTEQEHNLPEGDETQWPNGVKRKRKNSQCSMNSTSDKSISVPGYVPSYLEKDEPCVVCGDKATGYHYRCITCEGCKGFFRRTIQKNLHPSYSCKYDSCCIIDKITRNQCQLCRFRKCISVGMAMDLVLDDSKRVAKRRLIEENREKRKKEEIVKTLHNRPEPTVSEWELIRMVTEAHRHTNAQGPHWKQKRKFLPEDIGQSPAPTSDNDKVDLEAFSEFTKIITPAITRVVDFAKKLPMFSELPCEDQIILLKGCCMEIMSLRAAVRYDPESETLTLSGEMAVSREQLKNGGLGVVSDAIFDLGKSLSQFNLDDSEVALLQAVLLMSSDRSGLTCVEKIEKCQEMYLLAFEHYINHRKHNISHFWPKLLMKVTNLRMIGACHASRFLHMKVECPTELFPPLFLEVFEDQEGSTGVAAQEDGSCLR
Sequence of human Thyroid hormone Receptor beta (TRb), THRB (gene 7068) (P10828 whole entry, looked up): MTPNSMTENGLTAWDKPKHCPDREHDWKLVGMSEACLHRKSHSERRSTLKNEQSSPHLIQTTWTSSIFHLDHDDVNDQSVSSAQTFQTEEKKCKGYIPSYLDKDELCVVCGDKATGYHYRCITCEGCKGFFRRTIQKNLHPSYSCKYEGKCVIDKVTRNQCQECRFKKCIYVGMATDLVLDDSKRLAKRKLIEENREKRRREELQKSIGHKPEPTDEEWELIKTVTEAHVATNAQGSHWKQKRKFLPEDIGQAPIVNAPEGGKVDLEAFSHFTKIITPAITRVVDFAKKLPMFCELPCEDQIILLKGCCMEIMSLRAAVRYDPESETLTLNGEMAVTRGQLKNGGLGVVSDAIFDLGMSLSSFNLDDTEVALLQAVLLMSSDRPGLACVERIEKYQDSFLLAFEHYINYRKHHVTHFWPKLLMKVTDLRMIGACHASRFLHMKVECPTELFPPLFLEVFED
Sequence of frog Thyroid hormone Receptor alpha (TRa), thra-a (gene 397942) (P15204 whole entry, looked up, the tested form may be a part): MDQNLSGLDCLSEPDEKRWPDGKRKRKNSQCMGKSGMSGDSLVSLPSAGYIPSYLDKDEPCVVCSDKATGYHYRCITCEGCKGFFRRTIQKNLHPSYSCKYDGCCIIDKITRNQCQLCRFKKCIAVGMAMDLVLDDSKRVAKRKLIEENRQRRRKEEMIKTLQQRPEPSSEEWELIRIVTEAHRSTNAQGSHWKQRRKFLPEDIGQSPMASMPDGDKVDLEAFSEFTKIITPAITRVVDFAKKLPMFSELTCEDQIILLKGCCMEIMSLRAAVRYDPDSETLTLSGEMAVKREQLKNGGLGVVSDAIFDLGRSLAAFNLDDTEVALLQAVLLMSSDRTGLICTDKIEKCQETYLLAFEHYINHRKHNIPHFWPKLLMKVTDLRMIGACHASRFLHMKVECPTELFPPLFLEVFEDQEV
Sequence of zebrafish Thyroid Hormone Receptor beta (TRb), thrb (gene 30607) (Q9PVE4 whole entry, looked up, the tested form may be a part): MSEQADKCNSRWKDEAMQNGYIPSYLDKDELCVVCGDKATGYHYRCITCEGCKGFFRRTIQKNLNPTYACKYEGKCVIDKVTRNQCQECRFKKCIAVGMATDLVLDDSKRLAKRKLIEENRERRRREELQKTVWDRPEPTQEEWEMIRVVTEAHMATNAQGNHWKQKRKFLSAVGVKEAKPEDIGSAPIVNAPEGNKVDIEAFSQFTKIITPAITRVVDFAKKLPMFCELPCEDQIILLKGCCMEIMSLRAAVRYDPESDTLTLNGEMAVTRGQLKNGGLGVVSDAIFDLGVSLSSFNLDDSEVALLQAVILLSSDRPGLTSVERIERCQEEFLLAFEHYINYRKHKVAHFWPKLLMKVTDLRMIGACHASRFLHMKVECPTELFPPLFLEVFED
Sequence of human Thyroid hormone Receptor alpha (TRa), THRA (gene 7067) (P10827 whole entry, looked up, the tested form may be a part): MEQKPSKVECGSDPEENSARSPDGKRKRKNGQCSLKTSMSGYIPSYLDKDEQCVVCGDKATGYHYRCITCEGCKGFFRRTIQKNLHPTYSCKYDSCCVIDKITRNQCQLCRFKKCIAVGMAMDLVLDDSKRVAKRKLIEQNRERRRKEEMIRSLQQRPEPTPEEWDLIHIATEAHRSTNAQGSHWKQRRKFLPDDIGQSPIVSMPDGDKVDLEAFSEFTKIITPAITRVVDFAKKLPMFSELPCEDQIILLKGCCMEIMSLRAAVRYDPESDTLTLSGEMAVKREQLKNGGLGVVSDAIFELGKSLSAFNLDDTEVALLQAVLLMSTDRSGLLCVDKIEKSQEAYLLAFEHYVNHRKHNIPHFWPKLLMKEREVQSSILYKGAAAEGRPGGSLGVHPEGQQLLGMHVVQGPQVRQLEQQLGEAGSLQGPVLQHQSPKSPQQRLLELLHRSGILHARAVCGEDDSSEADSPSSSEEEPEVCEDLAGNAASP
Sequence of PGR (gene 5241) (P06401 whole entry, looked up, the tested form may be a part): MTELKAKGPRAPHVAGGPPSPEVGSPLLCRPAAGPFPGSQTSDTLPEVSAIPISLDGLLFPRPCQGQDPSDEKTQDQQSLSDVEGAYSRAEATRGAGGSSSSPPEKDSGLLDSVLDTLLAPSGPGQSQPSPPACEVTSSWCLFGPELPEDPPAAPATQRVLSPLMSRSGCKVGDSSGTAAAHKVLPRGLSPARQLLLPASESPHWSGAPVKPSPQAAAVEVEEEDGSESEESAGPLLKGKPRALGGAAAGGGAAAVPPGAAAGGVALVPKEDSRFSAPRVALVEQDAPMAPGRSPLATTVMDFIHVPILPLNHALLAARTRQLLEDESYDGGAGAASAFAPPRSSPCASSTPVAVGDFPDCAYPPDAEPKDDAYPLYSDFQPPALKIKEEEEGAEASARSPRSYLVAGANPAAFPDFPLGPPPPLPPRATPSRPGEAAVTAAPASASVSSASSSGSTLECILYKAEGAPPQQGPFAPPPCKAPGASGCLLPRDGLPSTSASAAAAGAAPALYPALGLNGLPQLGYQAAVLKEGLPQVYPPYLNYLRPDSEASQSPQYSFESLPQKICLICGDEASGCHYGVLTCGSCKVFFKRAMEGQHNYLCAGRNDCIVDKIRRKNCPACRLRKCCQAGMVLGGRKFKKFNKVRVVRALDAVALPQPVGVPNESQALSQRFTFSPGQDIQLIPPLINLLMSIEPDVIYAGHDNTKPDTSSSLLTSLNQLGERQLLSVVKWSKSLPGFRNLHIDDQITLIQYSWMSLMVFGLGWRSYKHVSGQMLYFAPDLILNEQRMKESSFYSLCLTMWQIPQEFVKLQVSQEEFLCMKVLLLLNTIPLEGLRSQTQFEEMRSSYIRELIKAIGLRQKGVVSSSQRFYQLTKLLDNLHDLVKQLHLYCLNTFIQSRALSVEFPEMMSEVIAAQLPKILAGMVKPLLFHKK

CCOC(=O)C(Cl)Cc1cc(-n2nc(C)n(C(F)F)c2=O)c(F)cc1Cl (centres undefined)
inactive: [1] | [2]

COP(=S)(OC)Oc1nc(Cl)c(Cl)cc1Cl
inactive: [3] | [4] | [5] | [6] | [7] | [8] | [9] | [1] | [2]

N#Cc1nn(-c2c(Cl)cc(C(F)(F)F)cc2Cl)c(N)c1S(=O)C(F)(F)F (centres undefined)
active: [1] 26.8 µM
inactive: [2]

CCOP(=S)(OCC)SCn1c(=O)oc2cc(Cl)ccc21
active: [1] 34.5 µM
inactive: [3] | [10] | [4] | [5] | [6] | [7] | [8] | [9] | [2]

N#CC(CCc1ccc(Cl)cc1)(Cn1cncn1)c1ccccc1 (centres undefined)
active: [1] 76 µM | [2] 60.2 µM
inactive: [11]

C=CC1(C)OC(=O)N(c2cc(Cl)cc(Cl)c2)C1=O (centres undefined)
active: [3] 25.6 µM | [7] 100 µM
inactive: [10] | [4] | [5] | [6] | [8] | [9] | [1] | [2]

OC(c1ccc(Cl)cc1)(c1cncnc1)c1ccccc1Cl (centres undefined)
inactive: [3] | [4] | [5] | [6] | [1] | [2]
active: [10] 45.8 µM | [12] 36.7 µM | [13] 1.29 µM | [14] 31.1 µM | [15] 2.57 µM | [16] 203 nM | [17] 11.4 µM | [18] 9.94 µM | [19] 2.67 µM | [20] 13.9 µM

CC(C)Oc1cc(-n2nc(C(C)(C)C)oc2=O)c(Cl)cc1Cl
active: [4] 16.1 µM
inactive: [10] | [5] | [7] | [8] | [9] | [1] | [2]

COc1ccc(C(c2ccc(OC)cc2)C(Cl)(Cl)Cl)cc1
inactive: [3] | [10] | [4] | [5] | [6] | [7] | [1] | [2]

C=CCC1=C(C)[C@@H](OC(=O)[C@@H]2[C@@H](C=C(C)C)C2(C)C)CC1=O
active: [1] 50 µM
inactive: [2]

Fc1ccc(Oc2ccnc3cc(Cl)cc(Cl)c23)cc1
inactive: [2]
active: [1] 31.1 µM

Oc1ccccc1-c1ccccc1
inactive: [1] | [2]

COC(=O)c1ccccc1C(=O)OC
inactive: [12] | [13] | [14] | [15] | [16] | [17] | [18] | [19] | [20]

CCCCC(CC)COC(=O)c1ccccc1C(=O)OCC(CC)CCCC (centres undefined)
not listed: [1] | [2] | [8] | [10] | [11]
inactive: all other assays above

N#Cc1cc(Br)c(O)c(Br)c1
inactive: [2]
